Experimental findings from PubChem BioAssay are described below.

A number with no mark means an inactive call. No rule for the calls is given here.

The test deals with Lethal factor (Bacillus anthracis) (UniProt P15917). The test is described as follows: Bacillus anthracis lethal factor inhibition, microsphere flow cytometry protease assay, validation at 10 µM (AID 588461). Conditions: multiplex microsphere protease cleavage assay, stronger effect = higher value.
Sequence of Lethal factor (Bacillus anthracis) (P15917 whole entry, looked up): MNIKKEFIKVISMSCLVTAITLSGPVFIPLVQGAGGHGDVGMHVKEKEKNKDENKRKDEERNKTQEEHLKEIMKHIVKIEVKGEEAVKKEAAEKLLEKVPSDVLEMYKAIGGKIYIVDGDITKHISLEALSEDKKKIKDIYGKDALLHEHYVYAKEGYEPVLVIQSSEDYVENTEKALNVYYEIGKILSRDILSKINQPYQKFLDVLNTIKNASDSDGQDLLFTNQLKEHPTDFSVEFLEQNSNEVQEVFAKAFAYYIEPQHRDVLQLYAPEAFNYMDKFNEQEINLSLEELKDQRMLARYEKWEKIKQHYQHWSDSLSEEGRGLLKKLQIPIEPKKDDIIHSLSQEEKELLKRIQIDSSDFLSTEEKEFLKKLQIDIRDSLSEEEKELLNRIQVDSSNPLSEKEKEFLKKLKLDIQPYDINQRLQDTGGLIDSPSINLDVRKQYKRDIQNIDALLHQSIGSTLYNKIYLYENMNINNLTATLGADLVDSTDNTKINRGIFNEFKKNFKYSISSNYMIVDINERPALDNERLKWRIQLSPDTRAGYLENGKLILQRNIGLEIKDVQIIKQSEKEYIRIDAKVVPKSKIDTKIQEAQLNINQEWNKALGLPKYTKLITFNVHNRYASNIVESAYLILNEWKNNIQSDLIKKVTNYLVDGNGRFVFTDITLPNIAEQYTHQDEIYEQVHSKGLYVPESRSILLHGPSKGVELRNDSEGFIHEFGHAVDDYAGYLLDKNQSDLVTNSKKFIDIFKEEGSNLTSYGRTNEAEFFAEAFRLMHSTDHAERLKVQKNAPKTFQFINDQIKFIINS
`Cc1ccc2c(c1)C1OCCC1C1N2C(=O)C2C(C(=O)O)C3C=CC21O3` (stereo unspecified): the inhibition was 5.5%.
In the case of `COc1ccc(C=O)c(OC)c1`, the inhibition was 0.2%.
Under `CCNC1=C(Cl)C(=O)c2ccccc2C1=O` stands -6%; under `CC(=O)NC1C(OCc2ccccc2)OC(COC(C)=O)C(OC(C)=O)C1OC(C)=O` (stereo unspecified), -2.2%; under `O=P(c1ccccc1)(c1ccccc1)c1nc(-c2ccc(Cl)cc2)oc1N1CCOCC1`, 0.6%.
Take `COc1cc(C=NCC2OCCc3ccccc32)cc(OC)c1` (stereo unspecified): the inhibition is 3.3%.
Take `COc1ccc2c3c([nH]c2c1)C1(NCC3)C(=O)Nc2ccccc21` (stereo unspecified): the inhibition is -4.5%.
Under `C[C@]12CCC(=O)C=C1CC[C@@H]1[C@@H]2[C@@H](O)C[C@@]2(C)[C@H]1CC[C@]2(O)C(=O)COC(=O)CCC(=O)O` stands -8%; under `COc1cc(C2NCCc3c2[nH]c2ccccc32)ccc1OC(C)C` (stereo unspecified), 4.3%; under `CC(=O)OCC(=O)[C@@]1(O)[C@H](C)C[C@H]2[C@@H]3CCC4=CC(=O)C=C[C@]4(C)[C@@]3(F)[C@@H](O)C[C@@]21C`, 6.7%.
In the case of `OC(C#CCN1CCCC1)(c1ccccc1)c1cccnc1` (stereo unspecified), the inhibition is -1.1%.
Under `CC(NC(=O)c1ccc(OC2CCN(Cc3ccccn3)CC2)cc1)c1ccccc1` (stereo unspecified) stands 3.4%; under `CNc1nc(N(C)C)nc(N(C)C)n1`, -1.7%; under `COc1cc(/C=C(\C#N)C(=O)N2CCc3ccccc32)ccc1O`, 0.9%.
Consider `O=C(/C=C/c1ccccc1)c1ccccc1`, for which the inhibition is -0.6%.
Under `CC(C)c1ccccc1OCCNC(=S)NC(=O)c1cccnc1` stands 2.6%; under `CN/C(=C/[N+](=O)[O-])NCCSCc1ccc(CN(C)C)o1`, -7.4%; under `OCCN1CCN(CCCN2c3ccccc3Sc3ccc(C(F)(F)F)cc32)CC1`, -5.1%.
For `Cc1cc(=O)oc(C)c1C(=O)NCCC(C)C` the value was 4%; for `Cc1ccc(S(=O)(=O)N[C@@H](Cc2ccccc2)C(=O)CCl)cc1`, 3.4%; for `CCn1c(C)cc2c(c1=O)C(c1ccccc1)C(C(=O)OC)=C(N)O2` (stereo unspecified), -3.3%.
Consider `C=C(C)COc1ccc(-c2n[nH]c(C)c2-c2ccc(OC)cc2)c(O)c1`, for which the inhibition was 5.2%.
With `CC1(C)CC(O)(CNCc2ccc3c(c2)OCO3)CCO1` (stereo unspecified), the inhibition was 1.2%.
For `CC(C)=CCC/C(C)=C/CC/C(C)=N/O` the value was 4.1%; for `Cc1ccc2nc(NC3=NC(CC(=O)O)C(=O)N3)nc(C)c2c1` (stereo unspecified), -4.8%.
Consider `CCOC(=O)C1=C(N)Oc2c(c(=O)[nH]c3ccccc23)C1c1ccccc1` (stereo unspecified), for which the inhibition is -1.6%.
Under `CCCCN1C[C@H](O)[C@@H](O)[C@H](O)[C@H]1CO` stands 0.7%; under `O=C(NCCO)c1ccc2[nH]c3ccccc3c2c1`, 5.3%; under `COc1cc(C(=O)NCCc2c[nH]c3ccccc23)ccc1OCc1c(C)noc1C`, 0.2%.
Under `CCC[C@@H]1C[C@@H](C(=O)N[C@H]([C@@H](C)O)[C@H]2O[C@H](SC)[C@H](O)[C@@H](O)C2O)N(C)C1` (stereo partly specified) stands 0.6%.
With `CC(C)(C)NC[C@H](O)COc1nsnc1N1CCOCC1`, the inhibition was -3.8%.
